TDP1 cell CPT – DT40-hTDP1 cell growth loss with CPT. Potency, µM (doses to about 46.2 µM), for the others: at the top dose activity change, negative = growth inhibition, most hits filed as inhibitors. AID 686979. chicken DT40 Tdp1-/-;hTDP1 cells + 20 nM CPT, ATP luminescence, 48 h. actives 12% (n = 420,000); also: potency is read from the fitted curve at half-maximal effect; % is scaled to controls: 0 for no effect and ±100 for the full control effect; nearly all actives have a fitted effect of over 55% in size
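Cell growth measured by CellTiter-Glo luminescence after a minimum 48 h, 37 C compound exposure with 20 nM CPT in Tdp1-knockout DT40 cells stably expressing hTDP1, seeded 400/well; qHTS titration format.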
SW480 rereplic – induces DNA re-replication in SW480 colon adenocarcinoma cells; SW480 DNA re-replication, Hoechst DNA content imaging, 48 h; Potency, µM (series often up to 46.1 µM), for the others: top-dose re-replication activation, usual class: activators; actives 1.8% (n = 340,000); AID 624297; also: potency is read from the fitted curve at half-maximal effect; % of control where 0% means no effect; nearly all actives have a fitted effect of over 55% in size
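Readout is total intensity of Hoechst-stained nuclei, excited at 405 nm and collected at 500-530 nm. Compound treatment lasted 48 hr at 37 C in 5% CO2 before staining.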
DT40 TDP1 no CPT – qHTS for Inhibitors of human tyrosyl-DNA phosphodiesterase 1 (TDP1): qHTS in cells in absence of CPT. DT40 Tdp1-/- hTDP1 cells, no CPT, ATP luminescence, 48 h. Potency, µM (top dose mostly 46.2 µM), for inactives: at the highest dose activity change, negative = growth inhibition, usual class: inhibitors. actives 15% (n = 420,000). AID 686978, 2013; also: potency is read from the fitted curve at half-maximal effect; % is scaled to controls: 0 for no effect and ±100 for the full control effect; nearly all actives have a fitted effect of over 55% in size
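Seeded 400 DT40-hTDP1 cells/well (vehicle DMSO, no 20 nM CPT); pinned compounds; ≥48 hr at 37 °C; CellTiter-Glo luminescence as viability measure.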
IL-1B inflam inh – inhibitors of inflammasome signaling (IL-1 beta secretion); THP-1 LPS/ATP IL-1B secretion, AlphaLISA, 16 h; hits give low values; activity change, % at 57.5 µM; actives 4.7% (n = 360,000); in the data active = activity change below about -50%; inconclusive = mostly about -30% to -49%; also: % is scaled to controls: 0 for no effect and ±100 for the full control effect
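THP-1 cells pretreated 1 hr with compounds (up to 57.5 uM final), then stimulated with LPS (250 ng/mL final) plus ATP (1.25 mM final); secreted IL-1B measured by AlphaLISA after 16 hr, decreased signal indicating inhibition.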
MCF10A rerep – induces DNA re-replication in MCF 10a normal breast cells; MCF 10A DNA re-replication, Hoechst nuclear intensity, 48 h; Potency, µM (top dose mostly 46.1 µM), inactives show at the highest dose activity, positive = re-replication, actives largely listed as activators; actives 2.9% (n = 350,000); AID 624296; also: potency is read from the fitted curve at half-maximal effect; % of control where 0% means no effect; nearly all actives have a fitted effect of over 50% in size
BCR signal inh – chronic active BCR signaling inhibition; Potency, µM (titrated, usually from 46.1 µM), for the others: at the highest dose activity change, negative = inhibition, hits mostly inhibitors; ABC-DLBCL IkBa-CBG/CBR reporter, luminescence ratio, 4 h; actives 0.05% (n = 340,000); AID 493014; active = well fitted inhibition curve with a large enough effect in the signal ratio, with a control signal flat, not every such curve was filed as active; inconclusive = small, poorly fitted or top-dose-only effect, or effect the other way, or a change in a side signal; the % refers to the signal ratio;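 also: potency is read from the fitted curve at half-maximal effect; plate controls were basal doxycycline-induced cells for no effect and cells given 10 µM MG132 for full effect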
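Compounds up to 46 uM were incubated four hours with TMD8 cells whose green CBG68 luciferase is fused to IkappaBalpha; red CBR luminescence normalised the signal, and concentration-effect curves were fitted to fusion, red and ratio data.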
* = called active by the depositor; u = inconclusive; x = no result shown; [ ] = dose if it differs, or a comment. Most compounds without a hit are left out; they make up all but 19% or so of the library. Unless noted, calls follow the shape of the dose curve; as a rule, active = well fitted curve in the direction sought with a large enough effect; inconclusive = small, poorly fitted or top-dose-only effect, or another doubt; inactive = no such curve, though single readings can be large; an effect the other way counts as inactive or inconclusive.

SMILES	TDP1 cell CPT	SW480 rereplic	DT40 TDP1 no CPT	IL-1B inflam inh	MCF10A rerep	BCR signal inh
O=C(OCC(=O)N1CCCC1=O)c1nc(Cl)c(Cl)c(Cl)c1Cl	-6%	u	3%	-95*	u	-5%
CCCCc1nc2ccccc2c(=O)n1NC(=O)c1c(O)c2ccccc2n(C)c1=O	4.1µM*	u	3.7µM*	-10	9%	7%
CC(C)C(=O)N1CCN(c2ccc(NC(=O)c3cccs3)cc2)CC1	u	2%	u	u	2%	10%
CCn1c(=N)c(C(=O)NCc2cccnc2)cc2c(=O)n3cccc(C)c3nc21	x	x	x	x	x	9%
CCOC(=O)[C@]12CCCC=C1N(Cc1ccc3c(c1)OCO3)C(=O)[C@H](CC(=O)N1CCCCC1)C2	13µM*	x	15µM*	-2	x	x
Cc1ccc(N2CCN(/N=C/c3sccc3C)CC2)cc1	-18%	1%	-29%	-16	24%	u
CCC(CC)COC(=O)C(C#N)c1nc2ccccc2nc1N1CCOCC1 (stereo unspecified)	u	11%	23µM*	-4	u	8%
COc1ccc(NC(=O)NCCCCc2ccccc2)c(OC)c1	u	-6%	17%	6	-14%	4%
CCCOc1ccc(N2CC(C(=O)NC3=NCCS3)CC2=O)cc1 (stereo unspecified)	0%	-74%[1.84 µM]	-10%	0	u	-6%
Cc1ccc(NC(=O)CCS(=O)(=O)c2ccc(Br)cc2)c(C)c1	-4%	x	2%	x	x	8%
CCC(c1nnnn1Cc1ccco1)N1CCN(c2cc(Cl)ccc2C)CC1 (stereo unspecified)	u	u	u	-60*	u	4%
Cc1ccc(C)c(OCC(O)CN2C(C)CCCC2C)c1 (stereo unspecified)	23µM*	u	u	20	3%[9.22 µM]	3%
COc1ccc(CS(=O)(=O)CC(C)(O)c2ccccc2Cl)cc1 (stereo unspecified)	-16%	-7%	u	u	2%	-1%
Cc1ccc(OCC2Cn3c(nc4c3c(=O)[nH]c(=O)n4C)O2)cc1C (stereo unspecified)	u	u	10µM*	27	11%	3%
CCCCCN(C(=O)CCC(=O)OCc1cccc(Br)c1)c1c(N)n(CCCC)c(=O)[nH]c1=O	u	u	15µM*	-1	3%	4%
CC(C)(C)c1ccccc1NC(=O)CN1C(=O)NC(Cc2ccccc2)C1=O (stereo unspecified)	-10%	-2%	-18%	8	0%	-3%
Cc1cccc(-n2ncc3c(NCc4ccccc4)ncnc32)c1	4.6µM*	16µM*	6.5µM*	23	6.5µM*	17%
CCOc1ccc(S(=O)(=O)NCCC(=O)NCCOc2ccccc2OC)cc1	u	u	u	-4	u	1%
COC(=O)c1ccc(OCC2c3cc(OC)c(OC)cc3CCN2C(=O)c2ccc(OC)cc2)cc1 (stereo unspecified)	u	x	u	x	x	-6%
NC(=O)CSc1nc2cc3c(cc2c(=O)n1CCCCCC(=O)NCc1ccc2c(c1)OCO2)OCO3	10%	x	-23%	x	x	-5%
COc1ccc2c(c1)Cc1sc(NC(=O)c3ccc(Cl)cc3)nc1-2	21µM*	x	13µM*	x	x	x
O=S1(=O)CC(O)C(O)CS1 (stereo unspecified)	23µM*	x	u	2	x	x
CCOc1ccc(N2C(=O)CC(Cc3cc(C)cc(C)c3)C2=O)cc1 (stereo unspecified)	-6%	-1%	u	-6	0%	0%
COc1ccc(C(=O)NCCSc2c[nH]c3ccccc23)cc1OC	u	x	21µM*	x	x	x
Nc1nc(CCl)nc(N(c2ccccc2)c2ccccc2)n1	u	1.2µM*	u	-102*	u	u
Cc1cc(N2CCCCC2)nc2ccc(NC(=O)/C=C/c3ccccc3OC(C)C)cc12	7.3µM*	x	10µM*	x	x	x
COC(=O)c1c(N)[nH]c(C(=O)c2ccccc2)c1-c1ccccc1Br	u	x	16µM*	30	x	x
Cn1c(=O)c2c(nc(CN3CCN(CCO)CC3)n2CCc2ccccc2)n(C)c1=O	14%	-3%	-14%	-23	-2%	-5%
